# Nrf2 inh: Nrf2 pathway inhibition. A549 ARE-Fluc reporter, luciferase luminescence, 18-24 h. 360,000 compounds, 2.1% hits. Potency, µM (doses to about 46 µM), for the others: at the highest dose activity change, negative = inhibition, actives largely listed as inhibitors; further: potency means the concentration at half of the fitted maximal effect; on the % scale 0 is the no-effect control and ±100 the full control effect; nearly all actives have a fitted effect of over 60% in size
#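 A549 ARE_Fluc cells (5000/well, 5% FBS OPTI-MEM) pre-incubated 2 h, then treated with compounds 18-24 h at 37C/5% CO2 in concentration-response. CellTiter-Fluor viability read first; BugLite luciferase luminescence after 15 min at room temperature gives Nrf2 activity.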
# CCT chaperon mod: cytosolic chaperonin activity modulation; purified chaperonin ATPase assay, HTRF ADP detection, 30 min; activity change, % (no concentration beside the values), hits read low; 360,000 compounds, 0.3% hits; AID 651819; in the data active means activity change below about -30%; further: on the % scale 0 is the no-effect control and ±100 the full control effect
#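 TRiC (40 or 20 nM final, by batch activity) in 30 mM Tris pH 7.4, 100 mM KCl, 5 mM MgCl2, 1 mM DTT was treated with compound at 76 uM single dose, then 10 uM ATP, 30 min at 37 °C. ADP was read by HTRF Transcreener.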
# A549 tox: counter-screen for Nrf2 inhibitors: cytotoxicity in A549 cells; A549 ARE-Fluc cells, CellTiter-Fluor viability, 18-24 h; Potency, µM (doses to about 46 µM), inactives show at the top dose activity change, negative = cytotoxicity, hits mostly inhibitors; 390,000 compounds, 0.16% hits; further: potency means the concentration at half of the fitted maximal effect; on the % scale 0 is the no-effect control and ±100 the full control effect
#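 A549 ARE-Fluc cells in 5% FBS OPTI-MEM, 5000 cells/well, rested 2 h then exposed to compounds in concentration-response for 18-24 h at 37 °C. Viability by CellTiter-Fluor fluorescence (Ex 405/Em 525) after 30 min; luciferase luminescence (BugLite, 15 min, RT) read afterwards.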
# TCR act: activates T cell receptor signaling. primary human leukocytes, anti-CD3, IL-2 HTRF, 48 h. Potency, µM (titrated, usually from 9.22 µM), inactives show top-dose activation of IL-2 secretion, actives largely listed as activators. 330,000 tested, under 10 active; further: % of control where 0% means no effect
#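 Human primary leukocytes + a-CD3 beads + cpd, 48 hr; IL-2 in supernatant by HTRF (ex 320nm / em 665nm). No co-stimulatory signal supplied.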
# Nrf2 activator: activates Nrf2 signaling. AREc32 ARE-luciferase reporter (MCF7-derived line), luminescence, 24 h. Potency, µM (series often up to 46.1 µM), without a hit: top-dose activation, most hits filed as activators. 410,000 compounds, 0.31% hits. AID 624171; further: potency means the concentration at half of the fitted maximal effect; % of control where 0% means no effect; nearly all actives have a fitted effect of over 65% in size
#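 AREc32_Fluc, 1000 cells/well, OPTI-MEM + 5% FBS, o/n 37 deg C 5% CO2; 23 nL cpd by pin tool, 24 hr; Steady-Glo 30 min RT, luminescence.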
# A-T KAP1 phos: potential ataxia-telangiectasia treatments restoring KAP-1 phosphorylation. F2112 A-T fibroblasts, KAP-1 phosphorylation AlphaLISA; neocarzinostatin DNA damage 30 min before lysis. Potency, µM (highest dose often 57.5 µM), inactives show at the highest dose activation, hits mostly activators. 320,000 compounds, 0.19% hits; further: potency means the concentration at half of the fitted maximal effect; % of control where 0% means no effect; nearly all actives have a fitted effect of over 45% in size
#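 hTERT-immortalized A-T patient fibroblasts (F2112), 500 cells/well in OPTI-MEM, 1% FBS, got compounds for 60 min, then NCS for 30 min at 37C. Lysates were then assayed for phospho-KAP-1 by AlphaLISA (anti-pKAP1 donor, anti-KAP1 acceptor beads), 6 hr at 25C.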
# Active calls of the source: *; ? = inconclusive; nt = not tested or not shown; [ ] = dose if it differs, or a comment. Shown are actives, neighbours in structure and some others; about 2.6% of the full set was active somewhere. Unless noted, the call rests on the fitted dose curve; in most records, active means well fitted curve in the direction sought with a large enough effect; inconclusive means small, poorly fitted or top-dose-only effect, or another doubt; inactive means no such curve, though single readings can be large; an effect the other way counts as inactive or inconclusive.
SMILES,Nrf2 inh,CCT chaperon mod,A549 tox,TCR act,Nrf2 activator,A-T KAP1 phos
O=C(Cn1cc(C(F)(F)F)ccc1=O)N/N=C/c1ccc(O)cc1,2%,-39*,-4%,3%,-1%,-11%
O=S(=O)(c1ccc2[nH]c3c(c2c1)CCCC3)N1CCCCC1,-17%,-73*,-9%,1%,7%,8%
CCn1cnc2c(Nc3cc(F)cc(F)c3)nc(C#N)nc21,?,nt,-17%,-5%,7%,-5%
CC1(C)CC(=O)C(C=NCC2CCN(C(=S)Nc3ccccc3)CC2)=C(O)C1,11%,-1,-2%,2%,0%,-1%
CCc1ccc2nc(NC(=O)CN3C(=O)NC4(CCCC4)C3=O)sc2c1,?,-3,2%,-1%,6%,2%
O=C(Cn1cnc2ccccc21)Nc1ccc(F)c(F)c1,?,-2,5%,15%,-1%,2%
CN1CCN(C(=O)/C(=C/c2cn(S(=O)(=O)N(C)C)c3ccccc23)NC(=O)c2ccccc2)CC1,-15%,-39*,3%,-57%,0%,9%
CC(=O)Nc1ccc(S(=O)(=O)N2CCCC(C(=O)N3CCN(c4ccccc4)CC3)C2)cc1 (stereo not given),?,0,0%,5%,0%,3%
Cc1c(-c2nc(-c3ccncc3)no2)cccc1[N+](=O)[O-],12%,0,13%,0%,11µM*,0%
Cc1oc(-c2ccccc2Cl)nc1CSCC(=O)N1CCCC1,?,-27,-2%,3%,0%,-8%
Cc1ccc(CNC(=O)c2ccc3c(c2)c(C)c(C)n3Cc2ccc(Cl)cc2)o1,?,nt,4%,nt,4%,nt
Cc1nc2ccccc2n1CCOc1ccc(F)cc1,21µM*,0,6%,nt,3%,6%
COc1ccc(N2CCN(C(=O)c3cccc(-n4c(C)nc5cccnc54)c3)CC2)cc1,16%,nt,-1%,nt,0%,nt
O=S(=O)(NCc1ccncc1)c1ccc(S(=O)(=O)NCC2CCCO2)cc1 (stereo not given),9.2µM*,-2,-4%,6%,0%,4%
O=C(CSc1ccccc1)NCC1(N2CCCCC2)CCCCC1,4%,0,-22%,1%,0%,-5%
Cc1cccc(NS(=O)(=O)c2ccc(NC(=O)N3CCCCC3)cc2)c1,18µM*,0,-19%,-1%,-1%,-3%
COc1ccc(-n2ccnc2SCC(=O)Nc2ccc(F)cc2F)cc1,nt,nt,0%,nt,-1%,nt
CC(C)(C)c1ccc(OCCn2c(CCNC(=O)C3CCCCC3)nc3ccccc32)cc1,18µM*,nt,-29%,nt,nt,nt
Cc1c(C(=O)NCc2ccccn2)oc2ccc(S(=O)(=O)N3CCC4(CC3)OCCO4)cc12,-28%,1,10%,6%,1%,-1%
CCCc1ccc2oc(C(=O)N3CCN(CC(=O)NC(C)C)CC3)c(C)c2c1,2%,-1,-2%,0%,5%,6%
Cc1ccc(C)c(-c2nnc(NC(=O)C3=COCCO3)o2)c1,-1%,-2,-2%,7%,3%,4%
O=C(COC(=O)/C=C/c1cccc(C(F)(F)F)c1)Nc1ccc(Cl)cn1,-9%,-1,0%,0%,?,9%
O=C(CN1C(=O)c2ccccc2S1(=O)=O)c1cccc(Br)c1,-40%,-2,-1%,3%,1%,-2%
Cc1nc2nncn2c(N2CCN(c3ccccc3)CC2)c1C,-26%,nt,-2%,nt,-1%,nt
Cc1ccsc1C(=O)NCCC(c1ccccc1)c1ccccc1,5%,-2,9%,-4%[46.1 µM],2%,5%
SMILES,Nrf2 inh,CCT chaperon mod,A549 tox,TCR act,Nrf2 activator,A-T KAP1 phos
O=C1c2ccc(Br)cc2C(=O)N1c1ccc(Cc2ccncc2)cc1,21µM*,0,-14%,-4%,2%,2%
CC(=O)N1CCCc2cc(S(=O)(=O)N3CCCC(C(=O)N4CCN(c5ccccc5)CC4)C3)ccc21 (stereo not given),13µM*,-1,-6%,1%,0%,10%
CN(c1cccc(NC(=O)c2ccc(Cl)c(S(=O)(=O)Nc3ccccc3)c2)c1)S(C)(=O)=O,21µM*,1,-21%,-11%,3%,3%
CC1CCc2nc(NC(=O)c3ccc(S(=O)(=O)N4CCCc5ccccc54)cc3)sc2C1 (stereo not given),5.2µM*,-1,0%,5%,0%,-1%
Cc1nn(-c2ccccc2)c(C)c1/C=N/NC(=O)c1cc(-c2ccc(Cl)s2)[nH]n1,10µM*,-2,-8%,-4%,0%,3%
CCN1/C(=C/c2ccc3cc(C)ccc3[n+]2CC)Sc2cc(C)ccc21,4.6µM*,-1,?,12%,-3%,0%
O=C(Nc1cc(C(F)(F)F)ccc1Cl)c1cc(S(=O)(=O)NCc2ccccc2)ccc1F,nt,nt,10%,nt,0%,nt
O=C(O)c1sccc1Oc1ccc(NS(=O)(=O)c2cccc(F)c2)cc1,-2%,-1,4%,-1%,-1%,45µM*
COc1ccccc1NC(=O)C12CC3CC(C1)CC(c1ccc(C)cc1)(C3)C2,?,-3,-9%,-2%,0%,12%
COc1ccc(C(=O)Nc2cc3c(cc2C(=O)c2ccccc2Cl)OCCO3)cc1,-31%,nt,1%,nt,0%,nt
O=C(N/N=C/C(Br)=C/c1ccccc1)C(O)c1ccccc1 (stereo not given),?,0,-4%,1%,11µM*,8%
Cc1cccc(N2CCN(C(=O)COc3ccc4c(C)cc(=O)oc4c3C)CC2)c1C,16µM*,3,-8%,-1%,0%,-2%
Cc1ccc(-c2nnc(NC3CCCCC3)c3ccccc23)cc1S(=O)(=O)N1CCN(C)CC1,23µM*,0,?,8%,0%,nt
N=c1ccn2c(n1)O[C@H]1[C@@H](CO)[C@H](O)O[C@H]12,?,-2,-6%,-6%,0%,6%
O=C(CN1C(=O)c2ccccc2S1(=O)=O)c1ccc(Cl)cc1Cl,12µM*,-8,6%,nt,-2%,nt
CC1CCN(c2nc(-c3ccccc3O)nc3ccccc23)CC1,28%,0,-10%,4%,3%,1%
COc1cccc(N2CCN(c3ccc4nnc(CCC(=O)Nc5ccccn5)n4n3)CC2)c1,20%,0,6%,3%,-1%,8%
Cc1cc(Cl)ccc1OC(C)C(=O)N1CCCN(C(=O)C(C)Oc2ccc(Cl)cc2C)CC1 (stereo not given),16µM*,1,?,4%,5%,11%

# Screening data from PubChem BioAssay.
